The values below come from ChEMBL document CHEMBL3988442, “University of Dundee, Small-Polar-MMV Screening Library” (2021).

Out of some 48,000 compounds screened, about 13,000 (27%) showed an effect of 50% or more. The list shows a part of the results.

This test has as its system Wolbachia pipientis. Put plainly: Anti-Wolbachia Cell-Based Screen. In kind it is functional. Set-up: scale not given: in the data most compounds retested in dose-response had high values. To be noted: 5 µM.
Regarding `CC(C)c1nc(CSc2nnc(Cn3cncn3)o2)cs1`, the “Percent Effect” value is given as -8.133%.

In the case of `Cc1cc(=O)[nH]c(-n2nc(C)c(CCC(=O)Nc3nc(C)cs3)c2C)n1`, the “Percent Effect” value came out at 139.8%.

Take `N#Cc1cccc(CN2CCCC2c2ccc[nH]2)c1` (configuration not stated): the “Percent Effect” value is given as 7.816%.

As for `Cc1nccc([C@@H]2C[C@H]3CN(S(=O)(=O)c4ccccc4)C[C@H]3O2)n1`, the “Percent Effect” value is listed as 93.7%.

For the molecule `COc1ccc(C2CCCN2c2nnc(C)s2)c(OC)c1` (configuration not stated), the “Percent Effect” value was 6.611%.

For the molecule `O=C(Nc1cnccn1)[C@H]1CO[C@H]2CCN(c3ncc(F)cn3)C[C@H]2C1.O=C(O)C(F)(F)F`, the “Percent Effect” value worked out at 104.1%.

Turning to `O=C(C1CCCN(c2nc3ccccc3cc2CO)C1)N1CCCC1` (configuration not stated), the “Percent Effect” value is 10.01%.

Turning to `CS(=O)(=O)NC1CCCN(C(=O)NCc2cccnc2)C1` (configuration not stated), the “Percent Effect” value was -6.706%.

On to `CC(C(=O)NCCOc1cccc(Cl)c1)n1cncn1` (configuration not stated), for which the “Percent Effect” value worked out at -0.6619%.

Take `Cc1ccc(C)c(C(=O)CN2C(=O)c3ccccc3CS2(=O)=O)c1`: the “Percent Effect” value was found to be -17.22%.

As for `CC(=O)c1ccc(C(=O)NCC2Cc3ccccc3O2)s1` (configuration not stated), the “Percent Effect” value is -26.22%.

As for `CCC1CN(C(=O)c2cccnc2O)CCC(=O)N1Cc1ccccc1` (configuration not stated), the “Percent Effect” value is -1.189%.

As for `CC(C)(C)n1ncc2c(=O)[nH]c(N3CCN(CC(F)F)CC3)nc21`, the “Percent Effect” value was found to be 4.311%.

For the molecule `COc1ccc(CCNC(=O)N2CCN(C)[C@@H]3CS(=O)(=O)C[C@@H]32)cc1`, the “Percent Effect” value is listed as 3.976%.

Consider `CNC(=O)[C@@H]1CC[C@@H]2[C@@H](CCN2Cc2ccccc2F)O1.O=C(O)C(F)(F)F`, for which the “Percent Effect” value is listed as -4.389%.

As for `COCCN1CCC(CNc2nccc(-c3cnn(C)c3)n2)CC1`, the “Percent Effect” value is 12.08%.

As for `CCOc1ncnc2c1CCN(C(=O)c1ccncc1F)CC2.O=C(O)C(F)(F)F`, the “Percent Effect” value was -6.025%.

For `O=C(CCC1CCN(Cc2ccncc2)CC1)Nc1ccccc1Cl`, the “Percent Effect” value is given as -2.559%.

Turning to `N#CC(NC(=O)CCCOc1cccnc1)c1ccccc1Cl` (configuration not stated), the “Percent Effect” value amounted to 111.5%.

Turning to `Cn1nc(Br)c2c(=O)n(CCc3ccccc3)cnc21`, the “Percent Effect” value is reported as -21.91%.

Take `CN(Cc1cnn(-c2ccccc2)n1)CC1CCCN1c1cccnn1` (configuration not stated): the “Percent Effect” value is 15.2%.

With `CCN(CC(=O)NC)C(=O)c1csc(Cc2ccccc2)n1`, the “Percent Effect” value is -20.14%.

For the molecule `COCCNC(=O)CN1CCCC1c1c(C)nn(C)c1Cl` (configuration not stated), the “Percent Effect” value was determined as 87.98%.

As to `CCOCC1CN(C(=O)Cc2ccccn2)Cc2cnn(C)c21.O=C(O)C(F)(F)F.O=C(O)C(F)(F)F` (configuration not stated), the “Percent Effect” value was 117.4%.

For `COCc1cc(N(C)Cc2ccccn2)nc(C(C)(C)C)n1`, the “Percent Effect” value is on record as -4.697%.

In the case of `OCC(CO)N1CCC(c2nnc(Cn3ccnc3)n2C2CC2)CC1`, the “Percent Effect” value is 11.43%.

Regarding `CC(=O)N1CCO[C@@H]2CN(S(=O)(=O)c3ccccc3F)C[C@@H]2C1`, the “Percent Effect” value was -1.494%.

`CN(C)S(=O)(=O)c1ccc(OCCNCCn2cccn2)cc1`: the “Percent Effect” value came to 11.92%.

For `CN(C)CCN1CCOCC2(C1)CN(Cc1nccs1)CCO2.O=C(O)C(F)(F)F.O=C(O)C(F)(F)F.O=C(O)C(F)(F)F` (configuration not stated), the “Percent Effect” value came out at -2.784%.

For `Cn1c(CN2CCCC2)nnc1C1CCCN(C(=O)CN2CCCC2)C1` (configuration not stated), the “Percent Effect” value is given as -18.41%.

On to `Cc1oncc1C(=O)N1CC2CC1(C(=O)NCc1ccco1)C2`, for which the “Percent Effect” value is -19.28%.

In the case of `CC(NC(=O)CCc1cccs1)c1nnc2n1CCC2` (configuration not stated), the “Percent Effect” value amounted to -2.805%.

In the case of `Cc1nc(CNC(C(=O)N2CCOCC2)C(C)C)no1` (configuration not stated), the “Percent Effect” value is -7.712%.

Consider `O=C(CSCc1ccncc1)N(Cc1ccsc1)C1CC1`, for which the “Percent Effect” value is 10.91%.

For `CS(=O)(=O)N1CCCC(C(=O)Nc2cnn(COCC(F)(F)F)c2)C1` (configuration not stated), the “Percent Effect” value is listed as 96.9%.

Take `CN1CCCCC1CCC(=O)NCCSc1cnn[nH]1` (configuration not stated): the “Percent Effect” value is listed as -30.14%.

Take `Cc1cccc(CN2C(=O)CCC23CCN(C(=O)c2ccco2)CC3)n1.O=C(O)C(F)(F)F`: the “Percent Effect” value was found to be 108.9%.

In the case of `COCCC1(CO)CCCN(Cc2ccc(C(F)(F)F)nc2)C1` (configuration not stated), the “Percent Effect” value is reported as 4.896%.

Take `COC(=O)c1cccc2nc([C@H]3CCN(CC(C)C)C3)oc12`: the “Percent Effect” value is listed as -3.142%.

As for `CN(C)Cc1nnc2n1CCN(c1cnccn1)CC2.O=C(O)C(F)(F)F`, the “Percent Effect” value is reported as -7.956%.

Turning to `CC(C)c1nc2n(n1)CC(Nc1ncnc3c1CCC3)CC2` (configuration not stated), the “Percent Effect” value came out at -10.8%.

Take `CC(C)N1CCCC1c1nc(N(C)C)ncc1I` (configuration not stated): the “Percent Effect” value worked out at 51.47%.

With `CC(=O)NCCCC(=O)N1CCC(Sc2cccc(C)c2)CC1`, the “Percent Effect” value stood at 104.7%.

`Cc1nn(C)c(C)c1C1CCCN1C(=O)c1nccnc1N` (configuration not stated): the “Percent Effect” value came to 101%.

Take `O=C1CC2(CCN(CCO)CC2)CN1Cc1cc(F)cc(F)c1`: the “Percent Effect” value worked out at -5.03%.

For the molecule `CCCn1ccnc1CN1C[C@@H](NC(C)=O)[C@H](c2ccc(OC)cc2)C1`, the “Percent Effect” value was -11.71%.

With `CS(=O)(=O)CCCNC1(c2ccc(Br)cc2)CCC1`, the “Percent Effect” value is given as 1.327%.

In the case of `CC(C)n1cnc(-c2nc(C(=O)NC3CC3)c3ccccn23)c1`, the “Percent Effect” value was 100.7%.

Regarding `CCCC(C)NC(=O)CCN1C(=O)CCc2cc(F)ccc21` (configuration not stated), the “Percent Effect” value is on record as -15.19%.

In the case of `CCS(=O)(=O)c1ncc(CN(C)Cc2ccccc2Cl)n1CCOC`, the “Percent Effect” value is 6.102%.

As to `Cc1ccc(NC2CCN(C(=O)COC3CCCCC3)CC2)nn1`, the “Percent Effect” value is 112.2%.

As for `COCCN1CCC(CNC(=O)Nc2ccc(F)c(Cl)c2)C1` (configuration not stated), the “Percent Effect” value came to -3.47%.

`CC(Cc1cnccn1)NC(=O)c1cccc(CC2CCNCC2)c1` (configuration not stated): the “Percent Effect” value amounted to -6.406%.

On to `O=C(CSc1nncs1)N1CCN(Cc2ccc(Cl)cc2)CC1`, for which the “Percent Effect” value is given as -10.59%.

Regarding `COc1c(CNCc2ccccc2Cn2ccnc2)c(C)nn1C`, the “Percent Effect” value stood at 97.96%.

Turning to `Cc1cc2nc(C(C)C)cc(NCCc3ccncc3)n2n1`, the “Percent Effect” value was 142%.

As to `COCCCNC(=O)NCc1nc(C)c(C)o1`, the “Percent Effect” value worked out at 1.858%.

Take `O=C(O)C(F)(F)F.O=C(O)C(F)(F)F.c1cnn(Cc2cnc3n2CCN(CC2CCCCC2)C3)c1`: the “Percent Effect” value is listed as -2.959%.

On to `CS(=O)(=O)N1Cc2nccn2CC(CN2CCCC2=O)C1` (configuration not stated), for which the “Percent Effect” value is -14.04%.

In the case of `CCC(C(=O)N(Cc1ccccc1OC)C1CC1)n1cccn1` (configuration not stated), the “Percent Effect” value was -4.851%.

Regarding `Cc1cc(C(=O)NCc2cccs2)c2c(C3CCCN3)noc2n1` (configuration not stated), the “Percent Effect” value came out at 99.02%.

On to `COCCNc1nc2c(c(NCc3ccncc3)n1)CCNCC2`, for which the “Percent Effect” value was 24.23%.

Turning to `Cc1nc(N2CCCC2)nc2c1CCN(C(=O)N1CCCC1)CC2`, the “Percent Effect” value came out at 98.24%.

Take `O=C(NCCO)Nc1c(F)cc(F)cc1-c1ccccc1`: the “Percent Effect” value is on record as 122.6%.

Take `CCC(C)Oc1cc(C(=O)N(c2cccnc2)C(C)C)ccn1` (configuration not stated): the “Percent Effect” value came to -13.41%.

As to `CCn1cc(CN2CCCC(CO)(CCc3ccccc3)C2)c(C)n1` (configuration not stated), the “Percent Effect” value was -0.5849%.

Consider `CCCn1nc2c(cc1=O)CN(CCCS(N)(=O)=O)CC2`, for which the “Percent Effect” value is recorded as -2.42%.
